# IL1B secr inh: inhibitors of inflammasome signaling (IL-1 beta secretion); THP-1 LPS/ATP IL-1B secretion, AlphaLISA, 16 h; hits give low values; activity change, % at 57.5 µM; hit rate 4.7% among 360,000; in the data active means activity change below about -50%; inconclusive means mostly about -30% to -49%
#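 Secreted IL-1B measured by AlphaLISA bead assay after 16 h compound exposure of THP-1 cells; compounds (final up to 57.5 uM) added 1 h before LPS (250 ng/mL) and ATP (1.25 mM) stimulation; lower signal means less secretion.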
# DT40 TDP1 CPT: DT40-hTDP1 cell growth loss with CPT | Potency, µM (titrated, usually from 46.2 µM), for inactives: top-dose activity change, negative = growth inhibition, hits mostly inhibitors | hit rate 12% among 420,000 | chicken DT40 Tdp1-/-;hTDP1 cells + 20 nM CPT, ATP luminescence, 48 h; further: potency means the concentration at half of the fitted maximal effect; nearly all actives have a fitted effect of over 55% in size
#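 Chicken DT40 Tdp1-/- cells stably complemented with human TDP1 were seeded at 400 cells/well in medium containing 20 nM camptothecin, exposed to pin-transferred compounds, and grown at 37 °C for at least 48 hr. Viability was read as ATP luminescence.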
# TDP1 inh: TDP1 (human) enzyme inhibition; Q9NUW8; recombinant TDP1, AlphaScreen DNA substrate cleavage; Potency, µM (top dose mostly 130 µM), inactives show at the highest dose activity change, negative = inhibition, usual class: inhibitors; hit rate 0.28% among 350,000; further: potency means the concentration at half of the fitted maximal effect; nearly all actives have a fitted effect of over 40% in size
# Target sequence (Q9NUW8 whole entry, looked up): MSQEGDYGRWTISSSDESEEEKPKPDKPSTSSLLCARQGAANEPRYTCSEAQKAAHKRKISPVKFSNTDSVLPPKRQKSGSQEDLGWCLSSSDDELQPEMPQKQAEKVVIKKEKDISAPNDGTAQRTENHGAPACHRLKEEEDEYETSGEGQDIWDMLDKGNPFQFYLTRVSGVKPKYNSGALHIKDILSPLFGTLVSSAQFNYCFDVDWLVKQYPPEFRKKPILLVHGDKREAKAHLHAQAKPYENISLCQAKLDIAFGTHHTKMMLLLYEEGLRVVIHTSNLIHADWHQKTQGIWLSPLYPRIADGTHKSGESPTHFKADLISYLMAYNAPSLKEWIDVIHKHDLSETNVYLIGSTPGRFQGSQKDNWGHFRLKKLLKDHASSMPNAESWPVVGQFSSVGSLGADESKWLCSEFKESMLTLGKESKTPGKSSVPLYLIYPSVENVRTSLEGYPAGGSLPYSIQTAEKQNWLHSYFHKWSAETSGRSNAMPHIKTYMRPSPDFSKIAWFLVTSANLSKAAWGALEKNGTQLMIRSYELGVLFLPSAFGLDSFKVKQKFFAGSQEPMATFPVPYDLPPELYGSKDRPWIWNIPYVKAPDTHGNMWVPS
#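 E. coli-derived human Tdp1, 1 nM final. Cpd preinc 15 min RT; substrate 15 nM final, 5 min RT; AS bead mix 10 ug/ml final, 10 min RT. Signal loss = tyrosine-FITC cleavage. No-enzyme wells = max signal.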
# ELG1 repair inh: ELG1-dependent DNA repair inhibition; Potency, µM (doses to about 46.1 µM), without a hit: top-dose activity change, negative = inhibition, hits mostly inhibitors; AID 504467; HEK293T ELG1-luciferase reporter, luminescence, 16 h; DNA damage induced by 5-fluorouridine; hit rate 2.3% among 330,000; further: potency means the concentration at half of the fitted maximal effect; nearly all actives have a fitted effect of over 55% in size
#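 In this reporter screen, reduction of luminescence relative to DMSO vehicle indicated activity. Compounds and 5-fluorouridine were added together to 2,000 cells per well, incubated for 16 hr at 37 °C, then developed with ONE-Glo.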
# DT40 TDP1 no CPT: qHTS for Inhibitors of human tyrosyl-DNA phosphodiesterase 1 (TDP1): qHTS in cells in absence of CPT. hit rate 15% among 420,000. DT40 Tdp1-/- hTDP1 cells, no CPT, ATP luminescence, 48 h. Potency, µM (highest dose often 46.2 µM), without a hit: at the top dose activity change, negative = growth inhibition, hits mostly inhibitors. AID 686978, 2013; further: potency means the concentration at half of the fitted maximal effect; nearly all actives have a fitted effect of over 55% in size
#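 Compound effects on proliferation are scored in DT40 Tdp1-/-;hTDP1 cells in the absence of CPT. ATP levels (CellTiter-Glo luminescence) are recorded after a ≥48 hr, 37 °C incubation.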
# Giardia kill: Giardia lamblia killing | Giardia lamblia trophozoite viability | activity change, % at 7.66 µM, hits read low | hit rate 0.15% among 340,000 | AID 540267; in the data active means activity change below about -80%; inconclusive means between about -30% and that limit;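 further: parasites exposed to compound for two days anaerobically before the ATP read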
#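 Anaerobic 48 hrs incubation at 37 deg C of 100 trophozoites/well with test compounds; ATPLite 1-Step luminescence, 15-30 min RT, reports cellular ATP as viability.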
# Active calls of the source: *; ? = inconclusive; nt = no result shown; ! = not active in a repeat; [ ] = remark or other dose. Hits are enriched below; roughly 19% of the tested compounds scored in any of these assays. Unless noted, the call rests on the fitted dose curve; in most records, active means well fitted curve in the direction sought with a large enough effect; inconclusive means small, poorly fitted or top-dose-only effect, or another doubt; inactive means no such curve, though single readings can be large; an effect the other way counts as inactive or inconclusive. On the % scale 0 is the no-effect control and ±100 the full control effect.
SMILES,IL1B secr inh,DT40 TDP1 CPT,TDP1 inh,ELG1 repair inh,DT40 TDP1 no CPT,Giardia kill
CC(C(O)c1ccccc1)N(C)CCOC(c1ccccc1)c1ccccc1 (stereo not given),nt,12µM*,nt,nt,15µM*,nt
O=C(c1ccc(Cl)cc1)C1CCCN(Cc2ccc3ncccc3c2)C1 (stereo not given),-11,15µM*,8%,?,16µM*,14
O=C(O)CBr,nt,nt,12%,nt,nt,nt
Cc1ccc(Cl)cc1Nc1nn2c(=O)c3ccc(C(=O)NCc4cccs4)cc3nc2s1,nt,15µM*,-10%,nt,16µM*,nt
COC1C=CC23c4cc5c(cc4CN(CC2O)C3C1)OCO5 (stereo not given),nt,2.1µM*,nt,nt,1.3µM*,nt
CCCCCCn1c(=O)c(C(=O)Nc2ncccc2O)c(O)c2ccccc21,10,5.2µM*,nt,?,5.2µM*,-12
CCCCC(CC)COP(=O)(OCC(CC)CCCC)OCC(CC)CCCC (stereo not given),-72*,?,-5%,?,?,11
C[C@H]1CCCC(=O)CCCCCc2cc(O)cc(O)c2C(=O)O1,25,?,-5%,?,18µM*,-25
CC([C@H](O)c1ccccc1)N(C)C (stereo not given in full),nt,nt,-7%[56.1 µM],nt,nt,nt
COC(=O)c1cc(Oc2ccc(Cl)cc2Cl)ccc1[N+](=O)[O-],nt,nt,19%,nt,nt,nt
[O-]/[N+](=N\O)c1ccccc1,nt,nt,22%,nt,nt,nt
OCC[n+]1c2ccccc2nc2ccc(N3CCOCC3)cc21,nt,-20%,6%,23µM*,?,1
COc1ccc(CN2CCCC(C(=O)c3cccc(Cl)c3)C2)cc1 (stereo not given),-12,?,nt,-2%,?,-19
C=CCn1c(O)c(C(CC)=NCCc2c[nH]c3ccccc23)c(=O)[nH]c1=O,33,?,3%,?,16µM*,10
C[C@]12CC[C@@H](O)C[C@@H]1CC[C@@H]1[C@@H]2CC[C@]2(C)C=CC[C@@H]12,nt,?,6%,nt,?,nt
Cc1cc(N(CCCl)CCCl)ccc1/C=N/N=C(\N)c1cnccn1,-55*,7.3µM*,nt,nt,12µM*,?
CCN1CCN(c2cc(N3CCCC3)c(F)cc2[N+](=O)[O-])CC1,-7,?,-8%,0%,16µM*,-5
O=c1[nH]c(=S)[nH]c(O)c1N=Nc1ccc(-c2ccccc2)cc1[N+](=O)[O-],nt,nt,5%,-4%,nt,nt
CCC12CN3CC(CC)(CN(C1)C3c1c(C)[nH]c(=O)[nH]c1=O)C2=O (stereo not given),nt,-8%,7%,nt,-8%,nt
CCOC(=O)[C@]12Cc3cc4ccccc4cc3[C@H]1N(Cc1ccccc1)C(=O)c1ccccc12,-110*,16µM*,nt,nt,21µM*,nt
CC(C)c1ccc(C2NCc3ccccc3-n3cccc32)cc1 (stereo not given),-10,?,nt,-13%,21µM*,-25
O=C(CF)NC(NC(=S)Nc1cccc([N+](=O)[O-])c1)C(Cl)(Cl)Cl (stereo not given),-19,21µM*,5%,-9%,?,-1
O=C(C[C@@H]1CC[C@@H]2[C@H](COC[C@H](O)CN2Cc2cccc(C(F)(F)F)c2)O1)NCc1ccc(Cl)cc1,9,12µM*,nt,nt,8.2µM*,nt
CC(=O)Nc1ccc(C2CN(C)CC2C(=O)c2ccc(Cl)cc2)cc1 (stereo not given),-3,3%,5%,-5%,0%,13
CCCCOc1ccc(C(=O)NCC(=O)N2CCN(C/C=C/c3ccccc3)CC2)cc1,23,?,nt,nt,16µM*,nt
O=C(Oc1ccnc2cc(Cl)ccc12)N1CCOCC1,-19,-22%,1%,-5%,?,11
FC(F)(F)c1ccc2c(c1)N(CCCN1CCN(CCCl)CC1)c1ccccc1S2,-116*,8.2µM*,9%,-2%,8.2µM*,19
